Source: PubChem
Sampled rows, rich in hits. Any-hit rate of the full collection: about 1.1%.
HTR5A ag ctr: HTR5A agonism, opioid heterodimer counter-screen; HTR5A agonist assay, luminescence, cell-based; activation, % at 9.3 µM; 0.61% of 340,000 active; AID 504692; in the data active = activation mostly above about 9.5%, no sharp cut-off; inactive = mostly below about 7.6%;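 note: 0% = cells with vehicle only and 100% = reference agonist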
OPRM1-OPRD1 inv: mu-delta opioid heterodimer inverse agonism; cell-based MOR-DOR heterodimer luminescence; inhibition, % at 9.3 µM; 0.21% of 340,000 active; AID 504357; in the data active = inhibition above about 22%, passing the limit was not always enough;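 note: 0% = cells with DMSO and 100% = wells without cells with DMSO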
Target sequence (P35372 whole entry, looked up): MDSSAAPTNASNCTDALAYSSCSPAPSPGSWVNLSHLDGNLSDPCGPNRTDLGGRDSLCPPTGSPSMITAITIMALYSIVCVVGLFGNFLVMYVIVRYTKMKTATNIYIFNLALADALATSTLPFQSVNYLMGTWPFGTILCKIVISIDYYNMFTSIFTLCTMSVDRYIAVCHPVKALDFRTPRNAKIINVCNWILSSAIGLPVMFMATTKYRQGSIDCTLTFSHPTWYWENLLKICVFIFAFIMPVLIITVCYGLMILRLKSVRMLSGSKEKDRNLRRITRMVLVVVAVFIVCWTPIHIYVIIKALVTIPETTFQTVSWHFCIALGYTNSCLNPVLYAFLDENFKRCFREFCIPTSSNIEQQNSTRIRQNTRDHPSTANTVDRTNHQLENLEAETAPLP
Target sequence (P41143 whole entry, looked up): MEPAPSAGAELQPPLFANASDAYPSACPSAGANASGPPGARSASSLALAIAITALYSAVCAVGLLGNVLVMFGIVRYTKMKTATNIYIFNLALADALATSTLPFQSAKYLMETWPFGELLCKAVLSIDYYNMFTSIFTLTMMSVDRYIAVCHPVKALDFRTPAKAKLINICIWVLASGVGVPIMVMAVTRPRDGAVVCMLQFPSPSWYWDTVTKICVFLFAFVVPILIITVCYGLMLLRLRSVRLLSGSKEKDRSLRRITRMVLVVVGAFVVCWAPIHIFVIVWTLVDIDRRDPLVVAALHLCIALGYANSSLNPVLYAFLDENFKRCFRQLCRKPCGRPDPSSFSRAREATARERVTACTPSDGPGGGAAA
MOR-DOR ag-1: OPRM1-OPRD1 heterodimerization agonism | P35372+P41143 | cells, luminescence | activation, % at 9.3 µM | 0.3% of 340,000 active | AID 504326;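 note: 0% = vehicle-treated cells and 100% = reference agonist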
HTR5A inv ag: HTR5A inverse agonism, opioid heterodimer counter-screen; P47898; HTR5A cell line, luminescence; inhibition, % at 9.3 µM; 0.083% of 340,000 active; in the data active = inhibition mostly above about 23%, no sharp cut-off; inactive = mostly below about 18%;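 note: 0% = cells with DMSO and 100% = no-cell wells with DMSO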
MOR-DOR ag-2: promotes OPRM1-OPRD1 heterodimerization in HTR5A counter-screen; AID 504913; shares compounds with HTR5A ag ctr; U2OS counter-screen cells, complementation luminescence, 3 h; 13% of 800 active; activation, % at 9.3 µM
HTR5A ag conf: HTR5A (human) agonism, confirmation; shares compounds with HTR5A ag ctr; HTR5A agonist cell assay, luminescence; activation, % at 9.3 µM; 17% of 800 active; in the data active = activation above about 17%;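 note: 0% = cells with vehicle only and 100% = full reference agonist response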
Numbers without * were called inactive; x = no result given. Cut-off read from the data, not from the text of the source, unless noted: active = activation above about 18%; inactive = the rest.

SMILES | HTR5A ag ctr | OPRM1-OPRD1 inv | MOR-DOR ag-1 | HTR5A inv ag | MOR-DOR ag-2 | HTR5A ag conf
Cn1c(N/N=C2\CCCc3ccccc32)nc2c1c(=O)n(Cc1ccc(F)cc1)c(=O)n2C | 14.9* | -5.7 | 0.9 | -16.9 | 0.1 | 12.4
CS(=O)(=O)c1ccc(NC(=O)C2CCCN(C(=O)c3ccc(Cl)cc3)C2)cc1 (configuration not stated) | 18.9* | 6.5 | -1.5 | -46.7 | 5.9 | 4.2
O=[N+]([O-])c1ccc(S(=O)(=O)NN=C2CCCCC2)cc1 | 15.3* | 6.8 | -1.3 | -54.8 | 1.8 | 4.1
COc1ccccc1N1CN(Cc2ccccc2)CNC1=S | 5.8 | 12.7 | -2.4 | 5.5 | x | x
COc1ccc(C(CCN2CCCC(C)C2)c2c(OC)cc(OC)c3c(-c4ccccc4)cc(=O)oc23)cc1 (configuration not stated) | 22.6* | 6.7 | -1.2 | -66.2 | -0.6 | -4.7
COc1ccc(C(C)(C)C)cc1NC(=O)c1ccc2ncsc2c1 | 16.3* | -13.9 | 2.2 | -7.6 | 13.1 | 7.0
O=S(=O)(c1ccc(S(=O)(=O)N2CCCN(Cc3ccccc3)C2)cc1)N1CCCCCC1 | 15.0* | 11.5 | -2.2 | -4.4 | 0.4 | 3.2
Cc1ccc2[nH]c(=O)c3cc(C(=O)N(CCCOC(C)C)Cc4ccco4)sc3c2c1 | 27.2* | -34.4 | 5.8 | -82.7 | 11.0 | 13.0
COc1ccc(S(=O)(=O)NC(C(=O)OCC(=O)Nc2ccc(N3CCOCC3)cc2)C(C)C)cc1 (configuration not stated) | 15.5* | -1.9 | 0.5 | -38.8 | 1.5 | 2.5
FC(F)Oc1ccc(/C=N/n2c(Cc3ccc(Br)cc3)n[nH]c2=S)cc1 | -4.1 | -56.2 | 10.5 | 11.5 | x | x
CC(C)(C)c1ccc(C(=O)O/N=C(\N)c2ccccn2)cc1 | 57.0* | -48.1 | 8.6 | -138.2 | 5.4 | 4.1
CC(C)(C)C1CCC(=NNS(=O)(=O)c2ccc(Br)cc2)CC1 (configuration not stated) | 20.6* | -0.8 | 0.1 | -73.0 | 6.8 | 4.4
Clc1ccc(OCCCCN2CCc3ccccc3C2)cc1 | 2.6 | -28.8 | 4.2 | -5.5 | x | x
CC(=O)c1ccc(C(=O)NC2CCCN(Cc3ccc(Cl)cc3)C2)s1 (configuration not stated) | 6.4 | 12.0 | -1.7 | -17.5 | x | x
CC1(C)Cc2c(c(=S)nc(-c3ccccc3)n2Cc2cccnc2)CO1 | -0.8 | 11.4 | -2.2 | 3.9 | x | x
COc1cc(CC(=O)OCC(=O)Nc2sccc2C(N)=O)cc(OC)c1OC | 2.4 | -4.3 | 0.8 | -12.7 | x | x
COc1cc2c(cc1NC(=O)CN1CCN(S(=O)(=O)c3ccc(C)cc3)CC1)oc1ccccc12 | 14.6* | -9.6 | 1.6 | -31.9 | 218.3* | 2.3
C/C=C/C=[N+](\[O-])C(C)/C(=N/O)c1ccc(F)cc1 (configuration not stated) | 16.6* | 7.9 | -1.6 | -39.6 | 0.8 | -0.8
O=C(Nc1nc(-c2cccs2)cs1)c1ccc(S(=O)(=O)N2CCCCC2)cc1 | 19.2* | -0.9 | 0.2 | -53.6 | -0.8 | -7.1
C=CCn1c(SCC(=O)c2ccc(OC)cc2)nnc1-c1cc2cccc(OC)c2o1 | 15.3* | -24.1 | 5.8 | -44.8 | 3.6 | 11.6
Oc1ccc(N2CCN(c3ncnc4sc(-c5ccccc5)cc34)CC2)cc1 | 25.7* | -41.2 | 8.5 | -21.0 | -2.0 | -1.0
CCC(=O)Nc1ccc(C(=O)c2ccccc2)cc1 | 2.6 | 9.9 | -2.0 | -6.4 | x | x
O=S1(=O)N[C@@H](Cc2ccccc2)COc2cc(Br)ccc21 | 0.0 | -16.2 | 3.4 | -0.1 | x | x
CCC(=O)N1C(C(=O)NCc2ccc(OC)cc2)CSC1c1ccc(OC)cc1 (configuration not stated) | -0.8 | 3.9 | -0.8 | 2.3 | x | x
CC(=O)Nc1ccc(NC(=O)C2CCCN2C(=O)NCc2ccccc2)cc1 (configuration not stated) | -4.0 | 17.5 | -2.8 | -22.2 | x | x
SMILES | HTR5A ag ctr | OPRM1-OPRD1 inv | MOR-DOR ag-1 | HTR5A inv ag | MOR-DOR ag-2 | HTR5A ag conf
CN(CC(=O)N(CCO)Cc1ccccc1)S(=O)(=O)c1ccc2c(c1)c(=O)n(C)c(=O)n2C | 2.1 | 17.2 | -3.4 | 11.6 | x | x
O=C1N=C(N2CCCCC2)S/C1=C\c1ccccc1F | 2.9 | 6.0 | -1.2 | -10.8 | x | x
Cc1ccccc1-n1c(=O)c2ccccc2n(CC(=O)NCc2ccco2)c1=O | 0.8 | 6.6 | -1.2 | 10.8 | x | x
Cc1ccc(S(=O)(=O)CCC(=O)OCC(=O)N2c3ccccc3CC2C)cc1 (configuration not stated) | 29.0* | -3.8 | 0.6 | -75.6 | 0.3 | 33.1*
CCOC(=O)c1cc(C(=O)c2cccs2)n2ccc(C(C)=O)cc12 | 19.9* | 14.5 | -2.6 | -55.0 | 3.1 | -2.0
CN(C)c1ccc(C(=O)NCC2CCCO2)cc1 (configuration not stated) | 4.3 | -15.0 | 2.4 | 15.5 | x | x
COc1cc(/C=N/Nc2nc(C)nc3c2cnn3-c2ccccc2)ccc1O | 16.2* | -23.9 | 4.7 | -7.0 | 2.2 | 3.1
CC(=O)c1ccc(NC(=O)c2ccc(N3C(=O)c4cccnc4C3=O)cc2)cc1 | 1.3 | 4.1 | -0.8 | 17.8 | x | x
COc1ccc(C(=O)N2CCN(CCc3ccccc3)CC2)cc1[N+](=O)[O-] | 19.2* | 12.3 | -2.4 | -46.2 | 0.8 | 1.6
CCOc1ccccc1C(=O)NCC(=O)NCc1ccc(S(=O)(=O)N2CCOCC2)cc1 | 1.2 | 1.5 | -0.3 | -2.9 | x | x
O=C(CN(c1ccccc1F)S(=O)(=O)c1ccccc1)Nc1ccc2c(c1)OCCO2 | 3.6 | 3.8 | -0.7 | 3.6 | x | x
CC1CCN(C(=O)c2cccc(NC(=O)c3cccs3)c2)CC1 | 8.8 | 4.2 | -0.8 | -24.8 | x | x
Cc1ccccc1-c1cc(C(=O)Nc2sc(C)c(C)c2C(N)=O)c2ccccc2n1 | 17.5* | 5.2 | -1.0 | -45.0 | 4.8 | -2.0
C/C(=N/NS(=O)(=O)c1ccc(C)cc1C)c1ccc2c(c1)OCO2 | 20.1* | 21.4 | -4.2 | -48.3 | -0.9 | -10.8
O=C(NCCn1cccn1)C1CCC(=O)N(CC2CCCCC2)C1 (configuration not stated) | 25.4* | 18.6 | -3.6 | -61.1 | 1.1 | -1.0
C=CCOc1ccc(/C=C/C(=O)OCc2csc(CC(=O)Nc3ccccc3C)n2)cc1 | 19.6* | -15.9 | 4.0 | -49.9 | 33.5* | 6.8
COc1ccc(-c2[nH]ncc2CN(C)Cc2ccccn2)c(OC)c1 | -1.0 | 3.9 | -0.8 | 2.5 | x | x
COc1cccc(Nc2nc(CC(C)=O)ns2)c1 | 19.1* | 9.7 | -1.6 | -51.3 | -0.1 | 2.0
C#CC(=O)CC1(CN(Cc2ccccc2)C(=O)OC(C)(C)C)CCCCC1 | 17.1* | -26.1 | 4.8 | -43.4 | 33.8* | 14.8
CN1CCc2c(sc(NC(=O)C3COc4ccccc4O3)c2C(N)=O)C1 (configuration not stated) | 17.4* | 10.7 | -2.0 | -69.1 | 0.3 | 51.5*
COc1ccc(NC(=O)CSc2nc3nc(C)cc(C)n3n2)cc1 | 3.9 | 9.4 | -1.5 | -11.2 | x | x
Cn1c(CCNC(=O)c2ccccc2F)nnc1SCC(=O)Nc1nncs1 | 19.7* | 8.0 | -1.2 | -55.9 | 1.6 | 2.5
CSc1ccccc1NC(=O)c1ccc(N2CCCC2=O)cc1 | 8.3 | 13.4 | -3.2 | -20.3 | x | x
CCOC(=O)c1c(C)[nH]c(C(=O)N2CCc3cc(OC)c(OC)cc3C2)c1C | 3.8 | -7.3 | 1.1 | -5.0 | x | x
